Measured values published in PubChem BioAssay AID1159580 (chemical genetic matrix, 2015).
The campaign covered roughly 5,500 compounds. About 2,000 (36%) were called active. About 18% were inconclusive and are not listed. No stated cut-off is given here; in the data, active means normalized growth mostly below about 0.91 (no sharp cut-off); inconclusive means no clear call, values can overlap the other calls; inactive means mostly above about 0.92. The list shows a part of the results.

Assay: chemical genetic growth profiling, strain panel (AID 1159580);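 further: tested at 20 µM; growth read once vehicle control cultures reached saturation at 30 °C; 1 = growth at the plate median or of vehicle wells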
Settings: growth OD

Measured: normalized growth

CC(N)Cc1ccc(O)cc1 (stereo unspecified)
inactive: S. cerevisiae deletion strains, locus YAL013W, strain DEP1, stronger effect = lower value 1.01 | S. cerevisiae deletion strains, locus YBR021W, strain FUR4, stronger effect = lower value 1.04 | S. cerevisiae deletion strains, locus YBR229C, strain ROT2, stronger effect = lower value 1.01 | S. cerevisiae deletion strains, locus YCL029C, strain bik1, stronger effect = lower value 1.02 | S. cerevisiae deletion strains, locus YDL035C, strain GPR1, stronger effect = lower value 1.02 | S. cerevisiae deletion strains, locus YDL074C, strain BRE1, stronger effect = lower value 1 | S. cerevisiae deletion strains, locus YDL101C, strain DUN1, stronger effect = lower value 1.02 | S. cerevisiae deletion strains, locus YDL134C, strain PPH21, stronger effect = lower value 1.01 | S. cerevisiae deletion strains, locus YDL185W, strain tfp1, stronger effect = lower value 1.01 | S. cerevisiae deletion strains, locus YDL192W, strain arf1, stronger effect = lower value 1.03 | S. cerevisiae deletion strains, locus YDR101C, strain arx1, stronger effect = lower value 1.01 | S. cerevisiae deletion strains, locus YDR150W, strain NUM1, stronger effect = lower value 1.01 | S. cerevisiae deletion strains, locus YDR162C, strain NBP2, stronger effect = lower value 1 | S. cerevisiae deletion strains, locus YDR318W, strain mcm21, stronger effect = lower value 1.03 | S. cerevisiae deletion strains, locus YDR388W, stronger effect = lower value 1.02 | S. cerevisiae deletion strains, locus YDR502C, strain sam2, stronger effect = lower value 1.01 | S. cerevisiae deletion strains, locus YEL061C, strain CIN8, stronger effect = lower value 1.02 | S. cerevisiae deletion strains, locus YER110C, stronger effect = lower value 1.02 | S. cerevisiae deletion strains, locus YER155C, strain BEM2, stronger effect = lower value 1 | S. cerevisiae deletion strains, locus YER167W, strain BCK2, stronger effect = lower value 1.03 | S. cerevisiae deletion strains, locus YGL078C, strain dbp3, stronger effect = lower value 1.02 | S. cerevisiae deletion strains, locus YGL086W, strain mad1, stronger effect = lower value 1.02 | S. cerevisiae deletion strains, locus YGL248W, strain PDE1, stronger effect = lower value 1.02 | S. cerevisiae deletion strains, locus YGR078C, strain PAC10, stronger effect = lower value 1.01 | S. cerevisiae deletion strains, locus YGR135W, strain pre9, stronger effect = lower value 1 | S. cerevisiae deletion strains, locus YGR229C, strain SMI1, stronger effect = lower value 1.01 | S. cerevisiae deletion strains, locus YGR252W, strain gcn5, stronger effect = lower value 1.04 | S. cerevisiae deletion strains, locus YHR030C, strain SLT2, stronger effect = lower value 1.01 | S. cerevisiae deletion strains, locus YHR079C, strain IRE1 (second series), stronger effect = lower value 1.03 | S. cerevisiae deletion strains, locus YHR094C, strain hxt1, stronger effect = lower value 1.01 | S. cerevisiae deletion strains, locus YHR129C, strain ARP1, stronger effect = lower value 1.03 | S. cerevisiae deletion strains, locus YHR200W, strain rpn10, stronger effect = lower value 1.01 | S. cerevisiae deletion strains, locus YIL066C, strain RNR3, stronger effect = lower value 1.01 | S. cerevisiae deletion strains, locus YIL073C, strain SPO22, stronger effect = lower value 1.07 | S. cerevisiae deletion strains, locus YIL125W, strain kgd1, stronger effect = lower value 1.02 | S. cerevisiae deletion strains, locus YIR030C, strain dcg1, stronger effect = lower value 1.02 | S. cerevisiae deletion strains, locus YJL095W, strain BCK1, stronger effect = lower value 1.02 | S. cerevisiae deletion strains, locus YJL134W, strain LCB3, stronger effect = lower value 1.01 | S. cerevisiae deletion strains, locus YJL168C, strain set2, stronger effect = lower value 1.01 | S. cerevisiae deletion strains, locus YJL187C, strain SWE1 (second series), stronger effect = lower value 1.02 | S. cerevisiae deletion strains, locus YJR043C, strain POL32, stronger effect = lower value 1.06 | S. cerevisiae deletion strains, locus YJR075W, strain HOC1, stronger effect = lower value 1.02 | S. cerevisiae deletion strains, locus YKL009W, strain mrt4, stronger effect = lower value 1.04 | S. cerevisiae deletion strains, locus YKL068W, stronger effect = lower value 1.01 | S. cerevisiae deletion strains, locus YKL085W, strain MDH1 (second series), stronger effect = lower value 1.02 | S. cerevisiae deletion strains, locus YKL085W, strain MDH1, stronger effect = lower value 1.02 | S. cerevisiae deletion strains, locus YKL190W, strain CNB1, stronger effect = lower value 1.01 | S. cerevisiae deletion strains, locus YKR001C, strain vps1, stronger effect = lower value 1.04 | S. cerevisiae deletion strains, locus YLR039C, strain RIC1, stronger effect = lower value 1.05 | S. cerevisiae deletion strains, locus YLR058C, strain SHM2, stronger effect = lower value 1.02 | S. cerevisiae deletion strains, locus YLR102C, strain apc9, stronger effect = lower value 1.02 | S. cerevisiae deletion strains, locus YLR262C, strain YPT6, stronger effect = lower value 1.01 | S. cerevisiae deletion strains, locus YLR268W, strain sec22, stronger effect = lower value 1.01 | S. cerevisiae deletion strains, locus YLR330W, strain CHS5, stronger effect = lower value 1.01 | S. cerevisiae deletion strains, locus YLR342W, strain FKS1 (second series), stronger effect = lower value 1.08 | S. cerevisiae deletion strains, locus YLR371W, strain rom2, stronger effect = lower value 1.02 | S. cerevisiae deletion strains, locus YLR418C, strain cdc73, stronger effect = lower value 0.995 | S. cerevisiae deletion strains, locus YML016C, strain PPZ1, stronger effect = lower value 1.02 | S. cerevisiae deletion strains, locus YML032C, strain rad52, stronger effect = lower value 1.04 | S. cerevisiae deletion strains, locus YML124C, strain tub3, stronger effect = lower value 1.01 | S. cerevisiae deletion strains, locus YMR078C, strain ctf18, stronger effect = lower value 1.03 | S. cerevisiae deletion strains, locus YMR223W, strain ubp8, stronger effect = lower value 1.03 | S. cerevisiae deletion strains, locus YMR263W, strain SAP30, stronger effect = lower value 1.01 | S. cerevisiae deletion strains, locus YMR307W, strain GAS1, stronger effect = lower value 1.08 | S. cerevisiae deletion strains, locus YNL067W, strain RPL9B, stronger effect = lower value 1.01 | S. cerevisiae deletion strains, locus YNL128W, strain TEP1, stronger effect = lower value 0.99 | S. cerevisiae deletion strains, locus YNL153C, strain GIM3, stronger effect = lower value 1.01 | S. cerevisiae deletion strains, locus YNL233W, strain BNI4, stronger effect = lower value 1.02 | S. cerevisiae deletion strains, locus YNL250W, strain rad50, stronger effect = lower value 1.01 | S. cerevisiae deletion strains, locus YNL271C, strain bni1, stronger effect = lower value 1.02 | S. cerevisiae deletion strains, locus YNL298W, strain CLA4, stronger effect = lower value 1.03 | S. cerevisiae deletion strains, locus YNL307C, strain MCK1, stronger effect = lower value 1.03 | S. cerevisiae deletion strains, locus YNL322C, strain KRE1, stronger effect = lower value 1.01 | S. cerevisiae deletion strains, locus YNR052C, strain pop2, stronger effect = lower value 1.01 | S. cerevisiae deletion strains, locus YOL006C, strain TOP1, stronger effect = lower value 1.07 | S. cerevisiae deletion strains, locus YOL012C, strain htz1 1.46 | S. cerevisiae deletion strains, locus YOL147C, strain pex11, stronger effect = lower value 1.02 | S. cerevisiae deletion strains, locus YOR061W, strain CKA2, stronger effect = lower value 1.01 | S. cerevisiae deletion strains, locus YOR069W, strain VPS5, stronger effect = lower value 1.02 | S. cerevisiae deletion strains, locus YOR136W, strain idh2, stronger effect = lower value 1.01 | S. cerevisiae deletion strains, locus YOR144C, strain elg1, stronger effect = lower value 1.01 | S. cerevisiae deletion strains, locus YOR184W, strain ser1, stronger effect = lower value 1.04 | S. cerevisiae deletion strains, locus YOR316C, strain cot1, stronger effect = lower value 1.02 | S. cerevisiae deletion strains, locus YPL055C, strain LGE1, stronger effect = lower value 0.982 | S. cerevisiae deletion strains, locus YPL241C, strain CIN2, stronger effect = lower value 1.01 | S. cerevisiae deletion strains, locus YPR119W, strain clb2, stronger effect = lower value 1.01 | S. cerevisiae deletion strains, locus YPR141C, strain kar3, stronger effect = lower value 1.02 | S. cerevisiae deletion strains, locus YPR163C, strain tif3, stronger effect = lower value 1.02 | S. cerevisiae deletion strains, locus YPR167C, strain met16, stronger effect = lower value 1.02 | S. cerevisiae deletion strains, strain wtn01, stronger effect = lower value 1.01 | S. cerevisiae strains, strain wild type, stronger effect = lower value 1.01
